The target of one experiment is POU1 (OCT1 POU domain) (human, UniProt P14859 260-458). The experiment is described as follows: EMSA-SELEX-seq; no BOB1; 20 mM Tris-HCl pH 7.6, 140 mM NaCl, 10% glycerol, 0.5 mM EDTA, 0.05% Triton X-100, 0.1 mg/mL BSA, 0.1 mg/mL poly(dI-dC), 5 mM DTT, room temperature, 20 min; high values mean tight binding. The following applies: protein: recombinant; dsDNA, one strand shown. The method in brief: (§1)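 Binding preference is reported as the percentage of sequenced 8-mers that match a motif pattern. Tagged POU-domain proteins were made in E. coli BL21, purified under denaturing conditions and renatured. A 30 ng portion was combined with 300 ng of a PCR-amplified double-stranded random 35-nt library, with or without 28 ng coactivator protein, in 20 μL Tris–HCl pH 7.6 binding buffer for 20 min at RT. Complex bands were excised from native 6% PAGE, eluted and PCR-amplified over four rounds before Illumina sequencing.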
Chain of POU1 (OCT1 POU domain) (P14859 260-458): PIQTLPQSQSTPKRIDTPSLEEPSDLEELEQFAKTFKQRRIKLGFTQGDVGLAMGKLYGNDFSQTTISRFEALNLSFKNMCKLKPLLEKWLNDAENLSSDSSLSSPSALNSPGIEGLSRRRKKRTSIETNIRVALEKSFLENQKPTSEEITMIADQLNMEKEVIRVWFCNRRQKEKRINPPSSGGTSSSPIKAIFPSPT
Consider ATCTAAAG, for which the binding signal is 0.0412 % of ANNNNAAN 8-mers.

AAATCAAC: the binding signal was 0.0759 % of ANNNNAAN 8-mers.

As to AACTAAAC, the binding signal was 0.0225 % of ANNNNAAN 8-mers.

On to AAGATAAA, for which the binding signal was 0.0622 % of ANNNNAAN 8-mers.

For the sequence AATGAAAT, the binding signal was 0.139 % of ANNNNAAN 8-mers.

Take ATCATAAC: the binding signal was 0.0324 % of ANNNNAAN 8-mers.

On to ACGGCAAA, for which the binding signal was 0.0328 % of ANNNNAAN 8-mers.

For AAGGGAAA, the binding signal is 0.196 % of ANNNNAAN 8-mers.

As to ACCGGAAT, the binding signal was 0.0412 % of ANNNNAAN 8-mers.

As to ATCTCAAA, the binding signal was 0.0435 % of ANNNNAAN 8-mers.

Regarding ACTGGAAT, the binding signal is 0.074 % of ANNNNAAN 8-mers.

With AACAAAAG, the binding signal is 0.0522 % of ANNNNAAN 8-mers.

On to AGGTTAAC, for which the binding signal was 0.032 % of ANNNNAAN 8-mers.

Regarding AATAGAAA, the binding signal was 0.0759 % of ANNNNAAN 8-mers.

Regarding ATAACAAA, the binding signal is 0.098 % of ANNNNAAN 8-mers.

In the case of ATCGGAAA, the binding signal was 0.04 % of ANNNNAAN 8-mers.

With AGTATAAG, the binding signal is 0.0397 % of ANNNNAAN 8-mers.

As to AGGTTAAA, the binding signal is 0.0545 % of ANNNNAAN 8-mers.

In the case of ACGTCAAT, the binding signal was 0.0339 % of ANNNNAAN 8-mers.

On to ATATAAAC, for which the binding signal was 0.0637 % of ANNNNAAN 8-mers.

For AGGGTAAG, the binding signal was 0.0503 % of ANNNNAAN 8-mers.

As to AACCAAAT, the binding signal is 0.166 % of ANNNNAAN 8-mers.

As to ATTTTAAT, the binding signal was 0.672 % of ANNNNAAN 8-mers.

As to ATTACAAA, the binding signal was 0.0919 % of ANNNNAAN 8-mers.

With ATTCCAAG, the binding signal is 0.045 % of ANNNNAAN 8-mers.

AGCGTAAA: the binding signal was 0.0427 % of ANNNNAAN 8-mers.

AACGGAAA: the binding signal was 0.0561 % of ANNNNAAN 8-mers.

Regarding AGTAGAAG, the binding signal was 0.0404 % of ANNNNAAN 8-mers.

As for ATTACAAG, the binding signal is 0.0515 % of ANNNNAAN 8-mers.

For the sequence AATGTAAC, the binding signal is 0.0591 % of ANNNNAAN 8-mers.

Regarding ACTAGAAC, the binding signal was 0.016 % of ANNNNAAN 8-mers.

For the sequence ACAGGAAT, the binding signal was 0.0622 % of ANNNNAAN 8-mers.

AGCAAAAT: the binding signal was 0.102 % of ANNNNAAN 8-mers.

In the case of ATTAGAAT, the binding signal is 0.5 % of ANNNNAAN 8-mers.

For the sequence ATAGAAAA, the binding signal is 0.0767 % of ANNNNAAN 8-mers.

With AAGGAAAG, the binding signal was 0.0576 % of ANNNNAAN 8-mers.

In the case of AGTACAAT, the binding signal was 0.0416 % of ANNNNAAN 8-mers.

On to AACTGAAA, for which the binding signal was 0.0358 % of ANNNNAAN 8-mers.

ACAGCAAT: the binding signal was 0.0286 % of ANNNNAAN 8-mers.

As to AATGAAAG, the binding signal is 0.0751 % of ANNNNAAN 8-mers.

The next experiment deals with T1, POU2 (OCT2 POU domain) (human, UniProt P09086 175-386).
T1 sequence: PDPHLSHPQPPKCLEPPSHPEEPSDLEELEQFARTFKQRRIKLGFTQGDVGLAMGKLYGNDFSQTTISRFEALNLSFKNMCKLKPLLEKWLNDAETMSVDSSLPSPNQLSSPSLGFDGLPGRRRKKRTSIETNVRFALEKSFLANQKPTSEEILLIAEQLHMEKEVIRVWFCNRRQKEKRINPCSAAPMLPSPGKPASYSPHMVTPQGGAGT
The description is as above. The following applies: protein: recombinant; dsDNA, one strand shown. The method in brief: as §1
In the case of ATCTAAAG, the binding signal is 0.0397 % of ANNNNAAN 8-mers.

For the sequence AAATCAAC, the binding signal is 0.0921 % of ANNNNAAN 8-mers.

Take AACTAAAC: the binding signal is 0.0299 % of ANNNNAAN 8-mers.

For AAGATAAA, the binding signal was 0.0662 % of ANNNNAAN 8-mers.

As for AATGAAAT, the binding signal is 0.157 % of ANNNNAAN 8-mers.

As for ATCATAAC, the binding signal is 0.0374 % of ANNNNAAN 8-mers.

For the sequence ACGGCAAA, the binding signal was 0.0305 % of ANNNNAAN 8-mers.

With AAGGGAAA, the binding signal is 0.146 % of ANNNNAAN 8-mers.

For ACCGGAAT, the binding signal was 0.0489 % of ANNNNAAN 8-mers.

On to ATCTCAAA, for which the binding signal was 0.0443 % of ANNNNAAN 8-mers.

For ACTGGAAT, the binding signal was 0.0765 % of ANNNNAAN 8-mers.

For the sequence AACAAAAG, the binding signal is 0.0518 % of ANNNNAAN 8-mers.

For AGGTTAAC, the binding signal is 0.0293 % of ANNNNAAN 8-mers.

As to AATAGAAA, the binding signal is 0.0972 % of ANNNNAAN 8-mers.

ATAACAAA: the binding signal was 0.0909 % of ANNNNAAN 8-mers.

Consider ATCGGAAA, for which the binding signal was 0.0409 % of ANNNNAAN 8-mers.

Take AGTATAAG: the binding signal is 0.0587 % of ANNNNAAN 8-mers.

For AGGTTAAA, the binding signal is 0.0731 % of ANNNNAAN 8-mers.

With ACGTCAAT, the binding signal is 0.0426 % of ANNNNAAN 8-mers.

On to ATATAAAC, for which the binding signal is 0.0719 % of ANNNNAAN 8-mers.

For the sequence AGGGTAAG, the binding signal was 0.0541 % of ANNNNAAN 8-mers.

As to AACCAAAT, the binding signal is 0.121 % of ANNNNAAN 8-mers.

For ATTTTAAT, the binding signal is 0.679 % of ANNNNAAN 8-mers.

For the sequence ATTACAAA, the binding signal was 0.0955 % of ANNNNAAN 8-mers.

Consider ATTCCAAG, for which the binding signal is 0.0512 % of ANNNNAAN 8-mers.

As to AGCGTAAA, the binding signal was 0.0455 % of ANNNNAAN 8-mers.

In the case of AACGGAAA, the binding signal was 0.0552 % of ANNNNAAN 8-mers.

For the sequence AGTAGAAG, the binding signal was 0.0391 % of ANNNNAAN 8-mers.

On to ATTACAAG, for which the binding signal is 0.0875 % of ANNNNAAN 8-mers.

Regarding AATGTAAC, the binding signal is 0.0639 % of ANNNNAAN 8-mers.

With ACTAGAAC, the binding signal is 0.0207 % of ANNNNAAN 8-mers.

With ACAGGAAT, the binding signal was 0.0685 % of ANNNNAAN 8-mers.

Turning to AGCAAAAT, the binding signal was 0.0702 % of ANNNNAAN 8-mers.

In the case of ATTAGAAT, the binding signal is 0.61 % of ANNNNAAN 8-mers.

Consider ATAGAAAA, for which the binding signal was 0.0771 % of ANNNNAAN 8-mers.

As for AAGGAAAG, the binding signal was 0.0524 % of ANNNNAAN 8-mers.

With AGTACAAT, the binding signal was 0.0426 % of ANNNNAAN 8-mers.

With AACTGAAA, the binding signal was 0.0386 % of ANNNNAAN 8-mers.

Consider ACAGCAAT, for which the binding signal was 0.0288 % of ANNNNAAN 8-mers.

AATGAAAG: the binding signal is 0.088 % of ANNNNAAN 8-mers.

(Values after paper PMC10812921, “Transcriptional Coactivator BOB1 (OBF1, OCA-B) Modulates the Specificity of DNA Recognition by the POU-Domain Factors OCT1 and OCT2 in a Monomeric Configuration”.)
